The target of test [1] is Cellular tumor antigen p53 (Homo sapiens) (UniProt P04637). As to the kind of experiment: Primary qHTS for small molecule compounds that upregulate eGFP-tagged delta133p53alpha (in N-terminal) cells. (AID 2060322).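 Also: cells pre-induced with doxycycline then dosed without doxycycline; 0% = DMSO vehicle and 100% = reference activator; nearly all actives have a fitted effect of over 75% in size.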 The following applies: NCI-H358 eGFP-delta133p53alpha fluorescence, 24 h; activation: active compounds read high. A digest of the protocol: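 NCI-H358 cells pre-induced 24 h with 10 ng/ml doxycycline for eGFP-delta133p53alpha, plated dox-free and exposed 24 h at 37C to titrated compounds. Fixed, Hoechst-stained; gated GFP peak intensity by laser scanning cytometry, normalized to DMSO (0%) and 57.5 uM 5-azacytidine (100%).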

Test [2] has as its target Aldehyde dehydrogenase, mitochondrial (Homo sapiens) (UniProt P05091). The test is described as follows: qHTS for Inhibitors of the Aldehyde Dehydrogenase Family (ALDH2) Primary screen (AID 2061308).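 Also: plate controls were vehicle for no effect and reference inhibitor for full effect; nearly all actives have a fitted effect of over 55% in size.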 The note with it: ALDH2 enzyme inhibition qHTS, 1536-well; series mostly up to 56 µM. On the technique in general: qHTS replaces the single test concentration by a dilution series.

In test [3] the target is Retinaldehyde dehydrogenase 3 (Homo sapiens) (UniProt P47895). As to the kind of experiment: qHTS for Inhibitors of the Aldehyde Dehydrogenase Family (ALDH1A3) Validation screen (AID 2061312). Also: % is scaled to controls: 0 for no effect and ±100 for the full control effect; nearly all actives have a fitted effect of over 45% in size. The following applies: ALDH1A3 enzyme inhibition qHTS validation, fluorescence; series mostly up to 84.7 µM.
The target is the same in test [4]. The test is described as follows: qHTS for Inhibitors of the Aldehyde Dehydrogenase Family (ALDH1A3) Primary screen (AID 2061315).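 Also: plate controls were DMSO vehicle for no effect and reference inhibitor for full effect.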 The following applies: ALDH inhibition qHTS; series mostly up to 56 µM.
A short description of test [5]: BET inhibitor-based combinations targeting novel dependencies in MECOM-rearranged (r) AML: MV-4-11 cell line (AID 2202233). Also: nearly all actives have a fitted effect of over 45% in size. Also: potency is read from the fitted curve at half-maximal effect. The following applies: MV-4-11 AML viability, CellTiter-Glo luminescence, 48 h; series mostly up to 46 µM. The method in brief:
(§1)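 Seeding density was 500 cells/well, and drug exposure lasted 48 hr under standard culture conditions. Read-out used CellTiter-Glo reagent with a 15 min room-temperature incubation before luminescence measurement; AUC and Z-AUC summarize the normalized responses.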

A short description of test [6]: BET inhibitor-based combinations targeting novel dependencies in MECOM-rearranged (r) AML: HNT-34 cell line (AID 2202234). Also: potency is read from the fitted curve at half-maximal effect; nearly all actives have a fitted effect of over 35% in size. The note with it: HNT-34 AML viability, CellTiter-Glo luminescence, 48 h; series mostly up to 46 µM. The method in brief: as §1
(In general: Cellular ATP, detected with luciferase, serves as a proxy for viable cell number.)

Test [7] in a line: BET inhibitor-based combinations targeting novel dependencies in MECOM-rearranged (r) AML: OCI-AML3 cell line (AID 2202232). Also: nearly all actives have a fitted effect of over 35% in size. Also: potency is read from the fitted curve at half-maximal effect. The following applies: CellTiter-Glo luminescence, 48 h; Potency: OCI-AML3 viability; series mostly up to 46 µM. The method in brief: (§2)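 Readout: CellTiter-Glo luminescence. Exposure: 48 h, 11 concentrations, 500 cells/well. Metric: AUC and within-line Z-AUC after DMSO/empty-well normalization.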

Test [8] is described as follows: BET inhibitor-based combinations targeting novel dependencies in MECOM-rearranged (r) AML: UCSD-AML1 cell line (AID 2202235). Also: nearly all actives have a fitted effect of over 40% in size. Also: potency is read from the fitted curve at half-maximal effect. The following applies: UCSD-AML1 AML cells viability, CellTiter-Glo, 48 h; series mostly up to 46 µM. A digest of the protocol: as §1
Test [9] in a line: BET inhibitor-based combinations targeting novel dependencies in MECOM-rearranged (r) AML: AML-191 cell line (AID 2202236; also: nearly all actives have a fitted effect of over 35% in size; also: potency is read from the fitted curve at half-maximal effect). The following applies: AML-191 viability, CellTiter-Glo luminescence, 48 h; series mostly up to 46 µM. A digest of the protocol:
as §2

A short description of test [10]: BET inhibitor-based combinations targeting novel dependencies in MECOM-rearranged (r) AML: AML-194 cell line (AID 2202237; also: nearly all actives have a fitted effect of over 40% in size; also: potency is read from the fitted curve at half-maximal effect). The note with it: AML-194 (MECOM-r AML) viability, CellTiter-Glo, 48 h; series mostly up to 46 µM. A digest of the protocol:
as §2

Values joined by “and” are separate entries in the source; they are usually repeats but may differ in a detail not shown here. Identical values can stand only once. Records with an inconclusive call do not appear. Values without a mark were called inactive. Active and inactive are the calls of the source. Calls follow the shape of the dose curve; as a rule, active = well fitted curve in the direction sought with a large enough effect; inconclusive = small, poorly fitted or top-dose-only effect, or another doubt; inactive = no such curve, though single readings can be large; an effect the other way counts as inactive or inconclusive.

Cellular tumor antigen p53 (Homo sapiens), sequence (P04637 whole entry, looked up): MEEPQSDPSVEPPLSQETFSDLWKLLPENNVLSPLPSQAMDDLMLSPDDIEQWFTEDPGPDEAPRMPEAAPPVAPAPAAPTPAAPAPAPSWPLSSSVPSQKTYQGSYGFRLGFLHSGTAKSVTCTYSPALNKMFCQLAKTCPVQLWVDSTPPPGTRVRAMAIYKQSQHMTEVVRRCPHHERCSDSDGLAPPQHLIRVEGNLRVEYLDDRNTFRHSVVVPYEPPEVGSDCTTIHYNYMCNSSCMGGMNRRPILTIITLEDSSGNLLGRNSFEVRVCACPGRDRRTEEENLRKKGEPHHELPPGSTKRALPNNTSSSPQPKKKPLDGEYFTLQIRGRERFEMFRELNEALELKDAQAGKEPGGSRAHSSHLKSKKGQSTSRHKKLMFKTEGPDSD

With `COc1ccc2c(Oc3ccc(NC(=O)c4c(C)n(CC(C)(C)O)n(-c5ccccc5)c4=O)nc3)ccnc2c1`, the activation in test [1] was 16.6% and 11.9%. For the same compound, the Potency result in [2], in test [3] and in [4] was “inactive” in each case. In addition, the Potency in [5] was 0.372 µM (active); in test [6], 3.32 µM (active).

Take `Cc1cc(C)cc(NC(=O)Cc2ccc(OC(C)(C)C(=O)O)cc2)c1`: the activation in [1] is -4.3%. The Potency result in test [2], in test [3], in test [4], in test [7], in [5] and in test [8] was “inactive” throughout. Moreover, the Potency entry in [9] and in test [10] was “inactive” throughout.

On to `CC(C)(N)C(=O)N[C@H](COCc1ccccc1)C(=O)N1CCC2(CC1)CN(S(C)(=O)=O)c1ccccc12`, for which the activation in test [1] was 18.6% and 11%. In addition, the Potency entry in [2], in [3] and in test [4] was “inactive” in each case. Also, the figures for the Potency in [7] and in test [9] were 11.8 µM (active) and 20.9 µM (active), respectively.

As for `O=C(O)C[C@H](O)C[C@H](O)/C=C/c1c(C2CC2)nc2ccccc2c1-c1ccc(F)cc1`, the activation in [1] is 15.3%. In addition, the Potency result in test [2], in test [3] and in test [4] was “inactive” each time. For the same compound, the Potency is 1.05 µM (active) in test [7]; 2.09 µM (active) in test [5]; 2.95 µM (active) in test [6]; 2.63 µM (active) in test [8]; 10.5 µM (active) in test [9].

For the compound `CN(C)C1CCN(C(=O)c2ccc(NC(=O)Nc3ccc(-c4nc(N5CCOCC5)nc(N5CCOCC5)n4)cc3)cc2)CC1`, the activation in [1] is -0.955%. Also, the Potency result in test [2], in [3] and in test [4] was “inactive” in each case. In addition, the Potency in test [7] is 0.166 µM (active); in test [5] it was 0.118 µM (active); in test [6], 0.118 µM (active); in test [10], 1.48 µM (active).

For `CCOc1cc2c(c(F)c1OCC)C(=N)N(CC(=O)c1cc(N3CCOCC3)c(OC)c(C(C)(C)C)c1)C2`, in test [1], the activation is -9.71%. The Potency entry in test [2], in [3] and in test [4] was “inactive” each time. The Potency in test [7] is 16.6 µM (active); in test [5], 8.33 µM (active); in [6], 8.33 µM (active); in test [9], 16.6 µM (active); in test [10], 10.5 µM (active).

For the origin of these results see PubChem BioAssay (NCATS).
